HCV inh – qHTS Assay for Inhibitors of Hepatitis C Virus (HCV). actives 3.4% (n = 340,000). Huh7.5.1 HCVcc-Cre infection, luciferase reporter, 44 h. Potency, µM (series often up to 41.8 µM), without a hit: at the top dose activity change, negative = inhibition, actives largely listed as inhibitors; also: % is scaled to controls: 0 for no effect and ±100 for the full control effect
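Infectious HCVcc-Cre (~0.5 moi) was added to cells just after compound, with cells seeded 4 h earlier at 1,000 per well. Luciferase activity after 44 h culture reported infection; substrate was incubated 15 min at room temperature before reading.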
Pf growth 96h – Primary qHTS for delayed death inhibitors of the malarial parasite plastid, 96 hour incubation; P. falciparum luciferase reporter growth, 96 h; Potency, µM (top dose mostly 28.7 µM), without a hit: at the top dose activity change, negative = inhibition, actives largely listed as inhibitors; actives 6.9% (n = 320,000); also: % is scaled to controls: 0 for no effect and ±100 for the full control effect
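Erythrocytes infected with luciferase-expressing P. falciparum were dispensed at 2% hematocrit and 0.05% parasitemia (final), then incubated with compounds 96 hours at 37 C in 5% CO2. Luminescence after detection reagent addition reported growth.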
NS1 inh – qHTS Assay for Inhibitors of Influenza NS1 Protein Function; Potency, µM (series often up to 46.1 µM), for the others: at the top dose activity, positive = more growth; actives 0.4% (n = 270,000); AID 2326, 2010; calls by dose curve; also: actives are rising curves; nearly all actives have a fitted effect of over 50% in size
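Recovery from NS1-induced slow growth read by OD600 in budding yeast switched to galactose assay medium (pH 6.0, -URA) at 1:100 dilution. Compound 23 nl per well; the matching strain lacking NS1 serves as control.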
VACV mCherry inh – qHTS for Stage-Specific Inhibitors of Vaccinia Orthopoxvirus: mCherry Reporter Primary qHTS | AID 720579, 2013 | Potency, µM (series often up to 36.5 µM), inactives show at the highest dose activity change, negative = inhibition, usual class: inhibitors | actives 0.63% (n = 310,000) | Vaccinia virus mCherry reporter infection, fluorescence; calls by dose curve; tested in A549 cells; also: % is scaled to controls: 0 for no effect and ±100 for the full control effect; nearly all actives have a fitted effect of over 35% in size
Vaccinia Venus – qHTS for Stage-Specific Inhibitors of Vaccinia Orthopoxvirus: Venus Reporter Primary qHTS; Vaccinia virus Venus reporter expression, fluorescence; Potency, µM (top dose mostly 36.5 µM), inactives show top-dose activity change, negative = inhibition, hits mostly inhibitors; actives 0.46% (n = 330,000); calls by dose curve; tested in A549 cells; also: % is scaled to controls: 0 for no effect and ±100 for the full control effect; nearly all actives have a fitted effect of over 30% in size
Pf growth 48h – Primary qHTS for delayed death inhibitors of the malarial parasite plastid, 48 hour incubation. actives 5.9% (n = 310,000). P. falciparum luciferase growth in erythrocytes, 48 h. Potency, µM (series often up to 28.7 µM), inactives show at the top dose activity change, negative = inhibition, usual class: inhibitors; also: % is scaled to controls: 0 for no effect and ±100 for the full control effect
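Cell-based growth assay: transgenic P. falciparum expressing firefly luciferase, cultured in red cells within RPMI 1640 containing 0.5% w/v Albumax, 24 mM bicarbonate and gentamycin. A drop in luciferase activity indicates inhibition.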
* hit, by the source's call; [ ] = another dose, or the depositor's remark. A selection: hits, their analogues and other compounds. The true share with any hit is near 11%. Unless noted, calls follow the shape of the dose curve; as a rule, active = well fitted inhibition curve with a large enough effect; inconclusive = small, poorly fitted or top-dose-only effect, or another doubt; inactive = no such curve, though single readings can be large or run the other way. Potency is read from the fitted curve at half-maximal effect.

Screening NC(=O)c1cc2ccccc2o/c1=N/NC(=O)c1cccc(Cl)c1 returned HCV inh -16.5%, Pf growth 96h 21.5%, NS1 inh -1.3% and Pf growth 48h 3.2%.
`O=C(NC1c2ccccc2-c2ccccc21)N1CCCCC1` gave HCV inh 17.8%, Pf growth 96h 17.2%, NS1 inh 6.4%, VACV mCherry inh 7.08µM*, Vaccinia Venus inconclusive and Pf growth 48h -19.4%.
For COC(=O)/C(C(C)=O)=C(\C=C\N(C)C)N(C)C the results were HCV inh -9.0%, Pf growth 96h -17.9%, NS1 inh 8.6%, VACV mCherry inh -7.5% and Vaccinia Venus -5.3%.
Cc1ccccc1CC(=O)NC1CCCCCC1 was read as HCV inh 2.5%, Pf growth 96h inconclusive, NS1 inh 4.2% and Pf growth 48h 0.0%.
`Cc1ccnc(NC(=O)Cc2ccc(-c3ccccc3)cc2)c1` gave HCV inh 3.98µM*, Pf growth 96h 254.7%, NS1 inh 9.4% and Pf growth 48h 7.9%.
For COc1ccccc1C(=O)Nc1ccnn1C1CCN(CCC(C)c2ccc(C)o2)CC1 (stereo not given) the results were HCV inh -16.9%, Pf growth 96h inconclusive, NS1 inh -2.9% and Pf growth 48h inconclusive.
Screening CCOC(=O)c1sc(NC(=O)c2nc3nc(C)cc(C(F)F)n3n2)c(C(=O)OC)c1C returned VACV mCherry inh 7.3% and Vaccinia Venus 1.3%.
Screening CCN(C(=O)c1cc2c(=O)n3ccccc3nc2n1CCCOC)C1CCCCC1 returned HCV inh 2.0%, Pf growth 96h 14.7µM*, NS1 inh 7.7%, VACV mCherry inh inactive, Vaccinia Venus -18.2% and Pf growth 48h 11.7µM*.
CN(CC(=O)NC1CC1)S(=O)(=O)c1cc(Cl)ccc1Cl was read as HCV inh 4.0%, Pf growth 96h 5.22µM*, NS1 inh -1.1%, VACV mCherry inh inactive, Vaccinia Venus -7.7% and Pf growth 48h 4.15µM*.
`COc1cc(NC(=O)Cc2ccc(OC)c(S(=O)(=O)N3CCOCC3)c2)c(OC)cc1Cl` gave HCV inh inconclusive, Pf growth 96h 14.7µM*, NS1 inh -16.1%, VACV mCherry inh -6.7%, Vaccinia Venus -12.1% and Pf growth 48h inconclusive.
`C=CCn1c(O)c(N=Nc2ccccc2)c2ccccc21` gave HCV inh 15.4%, Pf growth 96h -0.6%, NS1 inh -4.6%, VACV mCherry inh inconclusive, Vaccinia Venus -11.3% and Pf growth 48h 2.2%.
Screening CC(C)[C@H](Nc1ccc(C(F)(F)F)cc1[N+](=O)[O-])C(=O)O returned HCV inh 4.8%, Pf growth 96h 0.0%, NS1 inh 4.1%, VACV mCherry inh inactive, Vaccinia Venus -7.9% and Pf growth 48h 5.0%.
`NC1=NC(c2ccccc2)N=C(Nc2ccccc2)N1` (stereo not given) gave Pf growth 96h 2.94µM*, NS1 inh -20.4% and Pf growth 48h 4.65µM*.
Screening CCOc1ccc(N2C(=O)CC(NCCNc3ccc([N+](=O)[O-])cn3)C2=O)cc1 (stereo not given) returned HCV inh 3.9%, Pf growth 96h 0.828µM*, NS1 inh 9.6%, VACV mCherry inh -13.5%, Vaccinia Venus -1.0% and Pf growth 48h 2.8%.
For COc1ccc(CCNC(=S)c2ccccc2)cc1OC the results were HCV inh 8.91µM*, Pf growth 96h 5.22µM*, NS1 inh -5.4% and Pf growth 48h 4.65µM*.
For O=C(CCCCCn1c(=O)[nH]c2ccsc2c1=O)NCc1ccccc1 the results were VACV mCherry inh -10.5% and Vaccinia Venus -2.3%.
Screening Fc1ccc(-n2c(Cc3ccccc3)nnc2SCc2nc(-c3cccs3)no2)cc1 returned HCV inh -21.6%, Pf growth 96h -26.7%, NS1 inh -65.3%, VACV mCherry inh -23.7%, Vaccinia Venus -9.5% and Pf growth 48h 10.4µM*.
`C[C@H](OC(=O)N1CCN(C(c2ccccc2)c2ccccc2)CC1)[C@@H]1O[C@@]2(C)CCC[C@H]1O2` gave HCV inh -7.4%, Pf growth 96h 4.65µM*, VACV mCherry inh -28.3%, Vaccinia Venus -13.5% and Pf growth 48h 6.57µM*.
For Cc1ccc(-n2c(SCc3cn4ccsc4n3)nc3ccccc3c2=O)cc1 the results were HCV inh 10µM*, NS1 inh inconclusive, VACV mCherry inh -25.6%[1.46 µM], Vaccinia Venus inconclusive and Pf growth 48h inconclusive.
Screening COc1ccc(NC(=O)c2cccc(S(=O)(=O)N3CCc4ccccc43)c2)cn1 returned HCV inh inconclusive, Pf growth 96h 11.7µM*, NS1 inh -7.7%, VACV mCherry inh -14.2%, Vaccinia Venus -0.2% and Pf growth 48h inconclusive.
O=C1C(C23CC4CC(CC(C4)C2)C3)C(=O)N(c2ccccc2)N1c1ccccc1 was read as HCV inh 14.1%, Pf growth 96h 7.38µM*, NS1 inh 7.1%, VACV mCherry inh -2.3%, Vaccinia Venus -11.4% and Pf growth 48h -8.9%.
`Cc1ccc(C)c(NC(=O)CN(C)C(=O)[C@@H](NC(N)=O)C(C)C)c1` gave HCV inh 3.5%, Pf growth 96h -21.6%, NS1 inh 6.3%, VACV mCherry inh inactive, Vaccinia Venus -23.1% and Pf growth 48h 39.5%.
For Cc1ccc(-c2nnn(CC(=O)N(Cc3ccccc3F)C(C(=O)NC3CCCC3)c3ccncc3)n2)o1 (stereo not given) the results were HCV inh inconclusive, Pf growth 96h inconclusive, NS1 inh -39.0%, VACV mCherry inh -20.5%, Vaccinia Venus 0.9% and Pf growth 48h 9.28µM*.
Screening Cn1c(=O)c2c(SCc3ccccn3)nc(CC(C)(C)C)nc2n(C)c1=O returned HCV inh inconclusive, Pf growth 96h inconclusive, NS1 inh -16.7%, VACV mCherry inh -26.4%, Vaccinia Venus -27.0% and Pf growth 48h 11.7µM*.
`Cc1ccc(Nc2nnc(SCC(=O)c3ccc(O)cc3O)s2)cc1` gave HCV inh -1.0%, Pf growth 96h 2.08µM*, NS1 inh inconclusive, VACV mCherry inh -18.8%, Vaccinia Venus 0.0% and Pf growth 48h inconclusive.
`Cc1ccc2c(c1)N(C(=O)CCC(=O)N1CCN(c3cccc(C)c3C)CC1)CCO2` gave HCV inh 10µM*, Pf growth 96h 48.2%, NS1 inh -54.1%, VACV mCherry inh inconclusive, Vaccinia Venus inconclusive and Pf growth 48h inconclusive.

Assay outcomes from PubChem BioAssay.
